In the library only some 6.5% were active in any assay of this set; here they are far more common.
LASV entry inh: blocks Lassa virus binding to or entry into cells | 300,000 tested, 1.2% active | Potency, µM (titrated, usually from 37.9 µM), for the others: top-dose activity change, negative = inhibition, hits mostly inhibitors | Lassa virus pseudotype entry inhibition, cell reporter; calls by dose curve; tested in HEK293 cells; further: potency means the concentration at half of the fitted maximal effect; nearly all actives have a fitted effect of over 50% in size
FMDV antiviral: blocks foot and mouth disease virus | FMDV antiviral cell-based qHTS | Potency, µM (highest dose often 57.9 µM), without a hit: at the highest dose activity change, negative = inhibition, hits mostly inhibitors | 410,000 tested, 1.2% active; calls by dose curve; tested in HEK293T cells; further: read-out not given here; potency means the concentration at half of the fitted maximal effect; nearly all actives have a fitted effect of over 45% in size
VACV mCherry inh: inhibitors of vaccinia virus infection (mCherry reporter signal); Vaccinia virus mCherry reporter infection, fluorescence; 310,000 tested, 0.63% active; Potency, µM (top dose mostly 36.5 µM), without a hit: top-dose activity change, negative = inhibition, actives largely listed as inhibitors; calls by dose curve; tested in A549 cells; further: potency means the concentration at half of the fitted maximal effect; nearly all actives have a fitted effect of over 35% in size
HCMV antiviral: human cytomegalovirus inhibition; 410,000 tested, 4.5% active; HFF cells, HCMV-luciferase reporter, 72 h; active compounds read low; activity change, negative = inhibition, % at 57.5 µM; AID 1259415; in the data active means activity change below about -60%; inconclusive means no clear call, values can overlap the other calls; inactive means above about -39%
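HFF cells seeded 16 h at 37C, treated with compounds, infected with luciferase-reporter HCMV at MOI 1 PFU/cell; luciferase read at 72 h post infection, normalized to buffer-only and Salinomycin controls.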
Vaccinia Venus: inhibitors of vaccinia virus (Venus reporter); Vaccinia virus Venus reporter expression, fluorescence; Potency, µM (doses to about 36.5 µM), without a hit: at the top dose activity change, negative = inhibition, most hits filed as inhibitors; 330,000 tested, 0.46% active; calls by dose curve; tested in A549 cells; further: potency means the concentration at half of the fitted maximal effect; nearly all actives have a fitted effect of over 30% in size
MARV entry inh: blocks Marburg virus binding to or entry into cells | 300,000 tested, 1.8% active | Potency, µM (series often up to 37.8 µM), for the others: top-dose activity change, negative = inhibition, most hits filed as inhibitors | Marburg virus pseudotyped entry inhibition, cell reporter | AID 540276; calls by dose curve; tested in HEK293 cells; further: potency means the concentration at half of the fitted maximal effect
Starred values were filed as active, the others as inactive; i = inactive; ? = inconclusive; . = no result given; ! = not active in a repeat; [ ] = remark or other dose. On the % scale 0 is the no-effect control and ±100 the full control effect.

SMILES	LASV entry inh	FMDV antiviral	VACV mCherry inh	HCMV antiviral	Vaccinia Venus	MARV entry inh
O=C(C[C@H]1C(=O)N(c2ccc(Br)cc2)C[C@@H]1Cc1ccccc1)Nc1ccccc1	4.99µM*	0.0%	-3.5%	32.5	-16.4%	.
Cc1ccc(Cl)cc1N1CCN(C(=O)c2noc(C(C)C)c2[N+](=O)[O-])CC1	.	-27.7%	.	-92.5*	.	.
Cc1cc(C(=O)N/N=C2\CC(=O)CC(C)(C)C2)c(C)n1-c1ccccc1	19.7%	0.0%	.	?	.	2.91µM*
CN(C)S(=O)(=O)c1ccc(C(=O)Nc2cc(S(=O)(=O)Nc3ccccc3Cl)ccc2N2CCCCC2)cc1	5.17µM*	5.7%	-15.9%	-27.5	-6.4%	-10.9%
COc1ccc2c(c1)C=C/C2=C/c1ccc(N(C)C)cc1	.	.	-20.0%	.	-14.9%	.
Cn1c(=O)c2c(-c3ccccc3)n3c(c2n(C)c1=O)C(c1cccc([N+](=O)[O-])c1)Nc1ccccc1-3 (configuration not stated)	-7.9%[46.1 µM]	?	-21.5%	3.9	-16.0%	-2.9%[46.1 µM]
COCCNCCCOc1ccc(C)cc1Br	.	5.6%	-1.0%	6.8	-18.2%	.
c1ccc(N2CCN(c3nc4cc5c(cc4s3)OCO5)CC2)cc1	4.5%	7.0%	i	-19.7	-19.6%	-21.5%
Nc1ccc(C(=O)Nc2ccc(OC(F)(F)C(F)F)c(NC(=O)c3ccc(N)cc3)c2)cc1	-14.3%	57.4%	?	-68.0*	-25.1%	-0.5%
C/C(=N\NC(=S)NCc1ccccc1)c1ccc(Br)cc1	?	-0.8%	-18.1%	378.1	-12.0%	24.2%[46.1 µM]
CC(=O)c1c(C)[nH]c(C(=O)OCCOc2ccccc2)c1C	?	-81.2%	-10.7%	?	-4.8%	?
NC(=O)c1c(Br)n(C2OC(CO)C(O)C2O)c2ncnc(N)c12 (configuration not stated)	?	-21.3%	11.2µM*	-83.0*	?	?
CCSc1ncc(Cl)c(C(=O)N(Cc2ccc(N(C)C)cc2)Cc2ccco2)n1	-10.7%[46.1 µM]	?	-2.6%	-8.0	-24.4%	-3.5%[46.1 µM]
CCC(=O)Nc1cc2nn(-c3ccc(C)cc3)nc2cc1C	?	6.31µM*	0.5%	-66.1*!	-23.5%	?
O=C1C=C(Nc2ccccc2O)c2ccccc2C1=O	?	?	5.01µM*	-93.4*	?	?
COc1ccc(OC)c(Nc2cc(-c3ccccc3)nc(N)n2)c1	-29.1%	-12.4%	?	-89.6*	?	?
CCOc1ccccc1CNC(=O)CN1C(=O)CCCc2ccccc21	7.5%[46.1 µM]	-0.1%	i	0.0	-4.1%	.
CCCNC(=O)N1CCC2(CC1)CN(C(=O)c1ccccc1)[C@H](CO)c1[nH]c3cc(OC)ccc3c12	.	.	.	-2.4	.	.
O=C(Nc1ccccc1)c1nc[nH]c1C(=O)O	11.6%[46.1 µM]	-1.8%	-11.7%[7.34 µM]	-19.2	-9.9%[7.34 µM]	?
COC(=O)c1cccc(N2C(=O)C[C@](Sc3ccc(OC)cc3)(C(=O)N3CCCC3)[C@H]2c2ccc(OC)cc2)c1	.	.	.	-14.1	.	.
COC(=O)C1=CN(c2ccc(C(C)(C)C)cc2)C(N)=C(C#N)C1c1ccc(OC)cc1 (configuration not stated)	.	-25.4%	?	-77.1*	-7.8%	.
COc1ccc(-c2nc3ccccc3[nH]2)cc1	?	.	i	124.4	-17.9%	7.3µM*
O=C(NCc1ccccc1)c1ccc(S(=O)(=O)N2CCCCCC2)cc1	.	-7.9%	-11.3%	-13.4	-11.8%	.
COc1ccc(NC(=O)N2CCN(S(=O)(=O)c3ccc4c(ccn4C)c3)CC2)cc1OC	0.8%[46.1 µM]	-12.7%	i	15.9	-12.7%	.
O=C(/C=C/Sc1ccccc1)c1ccccc1	0.5%	.	-10.1%	-83.3*	-5.3%	?
SMILES	LASV entry inh	FMDV antiviral	VACV mCherry inh	HCMV antiviral	Vaccinia Venus	MARV entry inh
Cc1ccccc1N1CC(O)(c2cccs2)[N+]2=C1CCCC2 (configuration not stated)	-8.0%	-4.2%	-1.5%	-60.2*	1.2%	-13.8%[46.1 µM]
CNC(=O)/C(C#N)=C1\SC(Cc2ccc(F)cc2)C(=O)N1c1ccccc1C (configuration not stated)	.	-18.2%	.	21.8	.	.
O=C(NC1CCCCC1)c1ccc2c(c1)N(Cc1ccccc1Cl)C(=O)c1ccccc1S2	-0.2%[46.1 µM]	18.8%	1.3%	-16.6	1.0%	.
Cc1cc(SCC(=O)N/N=C/c2ccc(O)cc2O)nc2ccccc12	?	-24.6%	1.12µM*	3.5	?	?
COc1ccc(N2CCN(CCCNC(=O)c3c(C)nn(-c4ccc(F)cc4)c3-n3cccc3)CC2)cc1	-20.8%[46.1 µM]	?	-24.9%	-24.6	-10.7%	.
NC(=O)CC(NC(=O)Cc1ccc(Br)cc1)c1ccc(N2CCC(Br)CC2)c([N+](=O)[O-])c1 (configuration not stated)	.	-23.2%	i	-4.3	?	.
Cc1ccc(CNC(=O)Cn2c3ncccc3c(=O)n2-c2ccc(C)cc2)cc1	20.1%[46.1 µM]	-0.3%	-16.3%	17.5	-7.3%	.
CCCCCOc1ccc(Br)cc1CSC(=N)N	.	15.8µM*	?	-98.4*	11.2µM*	.
COc1ccc(CC(=O)NCc2ccc3c(c2)cc(C)n3C)cc1OC	.	?	i	-14.2	-11.2%	.
Cc1ccc(-c2nnc3ccccc3c2C(=O)Nc2ccc(C)c(F)c2)cc1	-2.4%[46.1 µM]	27.6%	-2.8%	0.0	-3.7%	.
Cc1ccc(NC(=O)N2CCc3cc(S(=O)(=O)N4CCC(C)CC4)ccc32)cc1	?	-12.0%	-12.9%	-29.1	-13.0%	25.1%[46.1 µM]
O=C(/C=C/c1cccs1)N1CCCCC1	6.7%[46.1 µM]	36.3%	-18.4%	-15.9	-6.2%	?
CC1CCN(C2=C(NS(=O)(=O)c3ccccc3)C(=O)c3ccccc3C2=O)CC1	-29.7%	-16.1%	?	-24.4	-13.5%	?
Oc1ccc(/C=N/Nc2nccnc2Cl)c(O)c1	?	9.1%	2.51µM*	-97.4*	?	?
CCc1cccc(C)c1NC(=O)c1ccc2c(c1)CCN2S(=O)(=O)c1ccc(Cl)cc1	-1.2%[46.1 µM]	0.0%	-7.3%	0.2	-2.9%	?
Cc1ccc(-c2nc3cc(C(C)C)ccc3o2)cc1NC(=O)c1cccs1	11.7%[46.1 µM]	42.5%	-18.9%	45.0	-14.2%	-14.2%[46.1 µM]
C[C@H](CCC(=O)OCc1cn(CC(=O)c2ccc(O)cc2)nn1)[C@H]1CC[C@H]2[C@@H]3CC[C@@H]4C[C@H](O)CC[C@]4(C)[C@@H]3C[C@H](O)[C@]12C	5.8%[46.1 µM]	.	.	.	.	.
CC(=O)c1c(C)[nH]c(C(=O)Nc2cccc(S(=O)(=O)N(C)C)c2)c1C	-0.7%	41.8%	-11.1%	337.7	-9.6%	29.3%[46.1 µM]
O=C(Nc1cccc(S(=O)(=O)NC2=NCCCCC2)c1)c1ccc(Cl)cc1	?	?	-15.0%	-68.4*	-23.8%	?

Screening results deposited in PubChem BioAssay by National Center for Advancing Translational Sciences (NCATS).
